# Target: CNN2
# Test: pooled miR-30 sensor sort-seq; sequence = guide strand
# Conditions: shRNA
# Further: reference of the scale not given here.
row,Sequence,sensor-assay potency score (higher = more potent)
1,ATGAGTGTGCATAAGATAGTTC,-0.603
2,AATACTTCCTGAAACTTGCGGG,0.259
3,TAGCACTCTCTCCACTGTCCTT,-0.91

# Target: CNOT1
# Test: as above
# Conditions: shRNA
row,Sequence,sensor-assay potency score (higher = more potent)
1,TTTTGTGTCATATTTGACTGTG,0.162
2,TACAGTTAAATACTTCTCGTTC,-0.0593
3,TATCTCTTTACTAAAGTGCTGG,-0.169
4,TATTCTTCAAACAAGTTCCTTA,0.402
5,TAACTTTAAGTCATGCTCCTGA,0.328
6,TTCCTTTAGCTCTTCAACCTTT,-0.326
7,TTATATGTAACTCTTTATCAGG,-0.895
